# NSD2 inh: NSD2 histone methyltransferase inhibitors, primary screen, biochemical, AlphaScreen, single concentration, set 2; Histone-lysine N-methyltransferase NSD2 (Homo sapiens), O96028; NSD2 peptide methylation, 120 min; inhibition, % at 12.5 µM; 310,000 tested, 0.54% active; in the data active = inhibition above about 50%
# Casp6 inh: human caspase-6 inhibitors, primary screen, biochemical, VEID-R110 fluorescence, single point, set 2. inhibition, % at 12.5 µM. 350,000 tested, 0.53% active. purified caspase-6, Z-VEID-R110 cleavage fluorescence. P55212;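 active = mean inhibition across replicates at least about 35%, with every replicate also reaching that limit, limit read from the data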;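 also: 0% = median of neutral control wells and 100% = no fluorescence left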
# AF4-AF9 inh: inhibitors of AF4 peptide binding to AF9, primary screen, biochemical, AlphaScreen, biotin-AF4 peptide, FLAG-AF9, single point; Protein AF-9 (Homo sapiens), P42568; inhibition, % at 10 µM; 350,000 tested, 0.47% active; AID 651704, 2012;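 active = every replicate reaching a set inhibition limit, whatever the replicate mean, cut at about 25% in these data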;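 also: 0% = plate neutral control median and 100% = total signal loss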
# Target sequence (P42568 whole entry, looked up): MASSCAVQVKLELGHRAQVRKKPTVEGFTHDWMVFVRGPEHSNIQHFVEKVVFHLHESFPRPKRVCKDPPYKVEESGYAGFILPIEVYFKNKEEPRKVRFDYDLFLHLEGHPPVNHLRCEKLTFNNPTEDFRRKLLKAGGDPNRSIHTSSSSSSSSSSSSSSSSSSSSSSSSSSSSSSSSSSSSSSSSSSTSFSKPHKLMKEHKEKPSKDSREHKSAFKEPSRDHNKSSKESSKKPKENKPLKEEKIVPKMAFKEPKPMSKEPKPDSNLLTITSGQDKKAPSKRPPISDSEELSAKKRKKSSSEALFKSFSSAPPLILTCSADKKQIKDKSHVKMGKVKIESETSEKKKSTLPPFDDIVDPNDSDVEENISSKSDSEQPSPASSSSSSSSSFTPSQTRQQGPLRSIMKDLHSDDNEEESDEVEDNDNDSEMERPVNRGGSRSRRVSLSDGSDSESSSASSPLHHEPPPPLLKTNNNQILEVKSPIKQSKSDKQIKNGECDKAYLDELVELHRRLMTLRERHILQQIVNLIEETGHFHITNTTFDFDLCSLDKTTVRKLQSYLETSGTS
# miR122 inh: miR-122 Renilla sensor signal increase in Huh7, primary screen, miR-122 inhibitor project, cell-based, single point, plate reader; Huh7 miR-122 Renilla luciferase sensor, 48 h; neutral wells = 0, positive control = 100; activation (reporter increase), % at 12.5 µM; 340,000 tested, 0.3% active; AID 602342, 2012;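 active = mean replicate activation score at least 90 and every replicate individually at or above 90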;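 also: higher luciferase means less miR-122 activity so hits act as miR-122 inhibitors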
# RAD52 inh: RAD52 DNA annealing inhibitors, primary screen, biochemical, FRET, single point, set 2; DNA repair protein RAD52 homolog (Homo sapiens), P43351; recombinant RAD52 DNA annealing, FRET fluorescence; inhibition, % at 18.7 µM; 360,000 tested, 0.46% active; AID 651710, 2012;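 active = every replicate showing at least 50% inhibition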
# Alpha artifact: AlphaScreen signal interference with preloaded methylated product, dose response, artefact control for NSD2 inhibitor project, biochemical, cherry-picked samples | shares compounds with NSD2 inh | AlphaScreen artifact counterscreen, preloaded methylated H4 peptide | AC35, µM (top dose mostly 10 µM), without a hit: at the highest dose activity change, negative = signal loss | 1,500 tested, 9.4% active; call rule not given here
# * = called active by the depositor; . = no result given; [ ] = remark or other dose. An excerpt weighted towards active compounds, which were near 1.5% of everything screened.
SMILES,NSD2 inh,Casp6 inh,AF4-AF9 inh,miR122 inh,RAD52 inh,Alpha artifact
C/C=C/c1ccc([C@@H]2[C@@H](CO)N3C(=O)CN(C(=O)c4ccccc4)C[C@H]23)cc1,.,-3,0,.,-4,.
O=C(O)c1cccc(-n2cccc2/C=C2/SC(=O)N(CC(=O)N3CCCC3)C2=O)c1,61*,40*,-8,-2,-31,2%
C[C@@H]1CN([C@H](C)CO)C(=O)c2cc(NC(=O)CCC(F)(F)F)ccc2O[C@@H](C)CCCCO[C@@H]1CN(C)Cc1ccncc1,.,.,.,1[16.7 µM],.,.
O=C(CN(C(=O)c1csnn1)c1ccc(F)c(Cl)c1)NC1CCCCC1,88*,-1,-1,-6,-5,4%
O=C(CN(C1CCCCC1)S(=O)(=O)c1ccccc1)NCc1cccnc1,-2,.,.,.,.,.
Cc1ccc(/C=N/NS(=O)(=O)c2ccc([N+](=O)[O-])cc2)o1,0,.,.,4,.,.
O=S(=O)(c1ccc2c(c1)nc1n2CCC1)N1CCOCC1,92*,.,.,-3,.,-3%
Cc1oc(-c2cccs2)nc1CN1CCN(C2CCCC2)C(CCO)C1 (configuration not stated),52*,-7,2,3,3,-2%
CN1C(=O)c2cc(NS(C)(=O)=O)ccc2OC[C@H]2O[C@@H](CC(=O)NCc3ccc(-c4ccccc4)cc3)CC[C@H]21,.,-5,-12,.,11,.
COc1cccc(NC(=O)c2ccc3c(c2)OCCO3)c1,113*,-2,-1,-5,-12,-2%
CC(=O)Nc1cccc(C(=O)OCc2ccccc2)c1,57*,.,.,3,.,-4%
CCCC#Cc1ccc(CC[C@H]2O[C@H]3CC[C@@H](CO)O[C@H]3C[C@H]2n2cc(C(C)(C)O)nn2)cc1,.,-1,0,.,-3,.
O=S(=O)(N[C@H]1CC[C@H](CCn2cc(C3(O)CCCC3)nn2)O[C@H]1CO)c1ccccc1,.,-1,-1,.,-3,.
CCNCCC(=O)N1c2ccccc2Sc2ccc(C(F)(F)F)cc21,78*,-3,5,-10,-8,-7%
O=[N+]([O-])c1ccc(-[n+]2nc(-c3ccccc3)nn2-c2ccccc2)cc1,81*,7,2,.,6,0.91µM*
Cc1ccn(CCNC(=O)C2CCC(=O)N(Cc3ccc(Cl)cc3)C2)n1 (configuration not stated),-3,0,2,0,-4,.
O=C(O)c1cc(-c2cccs2)nn1-c1cccc(Cl)c1,5,3,0,6,-19,.
O=C(Nc1nccs1)c1ccc2nccnc2c1,125*,.,.,1,.,-2%
CC(C)(C)NC(=O)C(c1ccco1)N(C(=O)Cn1nnc(-c2ccc(F)cc2)n1)c1ccccc1F (configuration not stated),50*,.,.,-5,.,-3%
CCN1CCCC1CNC(=O)c1ccc2c(c1)N(Cc1cccc(Cl)c1)C(=O)c1ccccc1S2(=O)=O (configuration not stated),58*,-3,16,3,13,-5%
Cc1cc(C)c(S(=O)(=O)Nc2ccc(C(N)=O)cc2)c(C)c1,-3,-3,-3,12,-2,.
Cc1ccc(Cl)cc1N1CCN(C(=O)c2ccc3nc[nH]c3c2)CC1,51*,6,2,14,-17,-5%
COc1ccc(C2CCc3cc4c(cc3C2=NOC(C)=O)OCO4)cc1OC (configuration not stated),58*,2,9,-1,5,-7%
Oc1ccc(/C=N/Nc2cc(N3CCOCC3)nc(N3CCOCC3)n2)cc1O,106*,6,19,.,1,-18%
O=[N+]([O-])c1ccc(-c2cccnc2)cc1,158*,-3,-1,-3,-6,0%
O=C(Nc1ccc([N+](=O)[O-])cc1)c1ccccc1F,-1,-3,-3,.,-4,.
COc1ccc(-c2ccc(NS(=O)(=O)c3cc([N+](=O)[O-])ccc3C)cc2)nn1,3,2,-3,-3,-4,.
CO[C@H]1CN(C)C(=O)c2cc(NC(=O)c3ccc(F)cc3)ccc2OC[C@H](C)N(C(C)=O)C[C@H]1C,.,-2,1,5[16.7 µM],15,.
Cn1c(N)c(C#N)c2c(c1=S)CSC(C)(C)C2,51*,.,.,-1,.,-2%
Oc1ccccc1CNc1cccc2cccnc12,53*,-4,15,.,3,-2%

# Screening results: PubChem, Broad Institute
